# Experimental data taken from the supplement of paper PMC11417369.
# ± gives the standard deviation of the averaged measurements. In all, about 25,000 sequences were measured (“ln(normalized median fluorescence intensity)”: median about 8.9, highest 2% from about 10 on). The sample holds the highest values, similar sequences and a random draw of the others, so the mix is not that of the screen.
# System: PfAP2-LT AP2 domain (GST-tagged)
# Assay: gcPBM binding intensity (ln(normalized median fluorescence intensity)); higher = stronger DNA binding
# How it was run: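 Binding intensity is defined as the maximum Masliner-normalised natural-log median intensity across replicate spots for either probe orientation. It was measured on an Agilent 4 × 180k array of primer-extended double-stranded 36-bp intergenic genomic probes and negative controls, to which GST-tagged P. falciparum DNA-binding domains made in E. coli were applied for 1 h in 1× PBS with 1% milk, 0.2 mg/ml BSA, 0.5% salmon testes DNA and 0.03% Triton X-100. Detection was by Alexa488 anti-GST antibody and scanning at 488 nm.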
row,Sequence,gcPBM binding intensity (ln)
1,ACTTGTAAGAAACACACACACACACCCATATATATA [CACACA_site796],10.2 ± 0.16
2,TATATAAATGGACACACACACACCTTATAATTATTA [CACACA_site6093],10 ± 0.38
3,TACATACATACATACACACACACATATATATACATA [CACACA_site853],10.1 ± 0.23
4,ATATACATATTCTTGTGTACATAAAAATTTATATAT [XGTACX_site8726],8.74 ± 0.35
5,CATTATAAGAGACACACACACATATATAAATATGTA [CACACA_site6621],9.63 ± 0.38
6,CAAACCCACGGACACACACACACAAAAATGATTAAA [CACACA_site5365],9.71 ± 0.38
7,TTTTTTTAAAAAAAGGGTACATATATATATTTTTCT [XGTACX_site1066],8.43 ± 0.49
8,AAAAAAAAAAAACACACACACACACCGATACATACA [CACACA_site8849],10.4 ± 0.085
9,GCACAAATATATATATATATATATATATATATATAT [GTGCAC_negctrl_site661],10.2 ± 0.12
10,ATTATAGACACGCGCACACACAACAAAAAAAAAAAA [CACACA_site9180],9.73 ± 0.61
11,AATAAAATAATAGGCACACATATATATATATATTAT [CACACA_site273],9.2 ± 0.37
12,CACAAACAAAAACACACACACACACCCACAAAAATG [CACACA_site2429],10.2 ± 0.34
13,ATGCAAACTAAAAGACGTACAGAAAAGTATCATACT [XGTACX_site8766],9.02 ± 0.42
14,TATAAAAAAATATATATATATATTATATGTGTAGAA [TGCATGCA_negctrl_site391],8.71 ± 0.54
15,TATATATATATTATATGTACGTATGTATGTATATAT [XGTACX_site6451],8.88 ± 0.3
16,TAGTGTGCCAAATTAGCACACACATATATACATGAA [CACACA_site8910],9.6 ± 0.36
17,ATGTTACACCGACACACACACATAAAAAAACAAAAA [CACACA_site5750],9.61 ± 0.42
18,ATTTAATACAAATACACACACAAATAAATACAGATA [CACACA_site5956],9.47 ± 0.26
19,CCTGAACACATACATACACACACACTAATAAAAAAA [CACACA_site8023],9.69 ± 0.46
20,AATATATCAAAAATTGGATAGTTTCTTATAAAAAAT [CACACA_negctrl_site39],8.43 ± 0.46
21,ATGTTGTACAGACACACACACAAAAAAAAAATAAAA [CACACA_site7184],9.46 ± 0.56
22,TACAGATATAAACACACACACATATATATATATATA [CACACA_site4846],10.05 ± 0.092
23,TTTTTTATGATTAACACACACACAAAAAAAAAAAAA [CACACA_site4130],9.03 ± 0.32
24,TTAGAAATTCATTTTACACACAATTCAAAAGAATGT [CACACA_site2104],8.79 ± 0.42
25,AAAAAAAAAAAACATACACACATACATACATATATA [CACACA_site8222],9.26 ± 0.35

row,Sequence,gcPBM binding intensity (ln)
1,ATATATTTCAAAGGGGTGCAGGCATATTTAAGCAAA,8.69 ± 0.49
2,CCTTTAAGCAAAAACACACACACATATATATATATA [CACACA_site348],9.945 ± 0.035
3,AAAAAAAACAGACACACACACATAAATATAAATAAA [CACACA_site6214],9.74 ± 0.31
4,CGAGCAAGACGGGGTGCACACAAACTAATATGCCGA [CACACA_site7936],9.55 ± 0.5
5,AAGCAAACATATTAATGTACACACACCCACACACAA [XGTACX_site5806],9.95 ± 0.46
6,AAAAAAAAAAAAAAAACACACACATACACCCAAAAA [CACACA_site7910],9.78 ± 0.23
7,AAAAAAAAAAAAAAAACACACATAAAAATATAATAA [CACACA_site3855],8.74 ± 0.63
8,AATATATATATATATATTTTTGTTAGAATATGGAAT [GTGCAC_negctrl_site434],8.65 ± 0.32
9,GAATAATCCAAACACACACACACACCCGAATAAATA [CACACA_site482],10.3 ± 0.45
10,AAAAAAAAAAGACACACACACACACGGAGATATATA [CACACA_site6216],10.4 ± 0.19
11,TATTTTTATATATAATCACACATTGGAATGTTCTAA [CACACA_site5540],8.67 ± 0.44
12,TACTATAACAGACATACACACAAAAAAAAAAAAAAA [CACACA_site538],9.03 ± 0.47
13,TGCCTTATTAAAAGAATTACACATATTTAATCGAAA [GTGCAC_negctrl_site153],8.31 ± 0.39
14,TAATATACATAATAATGTACATATTTTCATATATAC [XGTACX_site6913],8.74 ± 0.35
15,CATAAATGTATATAAACATGCAAGGACAGACTTTTA [TGCATGCA_site900],8.92 ± 0.37
16,AAAAAAATTAATATGTCAGCACATATATACATACAT [GTGCAC_negctrl_site110],8.88 ± 0.41
17,TATAGATACATATACACACACACACCGACATATATA [CACACA_site9138],10.2 ± 0.14
18,TAAATTAAAAAAAATACACACACACCGACACATATA [CACACA_site9084],9.84 ± 0.26
19,TATACATACTCACCCACACACAAAAAAAAAAAAAAA [CACACA_site862],9.28 ± 0.47
20,CTTCATAAAAATTGCACACATATAATAATGTACATA [CACACA_site2212],8.96 ± 0.36
21,TAATTTTTGAAACACACACACATATATATATATATA [CACACA_site94],9.885 ± 0.0071
22,TATACACCCAGACACACACACACACCCAAAAAAAAA [CACACA_site497],10.2 ± 0.3
23,ACACATATATATATATATATATATATATATATATAT [CACACA_negctrl_site1766],9.935 ± 0.035
24,AAAAAAAACATACATACACACACATAAATATATATA [CACACA_site8864],9.72 ± 0.23
25,TGGGAGCACAGACACACACACACACCCATATATATA [CACACA_site335],9.98 ± 0.36

row,Sequence,gcPBM binding intensity (ln)
1,ATATAAGTTTTTTCTCAAAAAGTATAACGAGCATGA [CACACA_negctrl_site1375],8.6 ± 0.4
2,ATGGATAATAAGTTTACACACAAAAAAAAAGAAAAA [CACACA_site861],9.02 ± 0.57
3,AAAAAAAAAAAAAGTACACACATACAGATAAATATA [CACACA_site5067],9.16 ± 0.48
4,AAACATAAGGGACACACACACATATATATATATATA [CACACA_site5920],10.2 ± 0.27
5,TATATATATATAGACACACACACACCCATATATATA [CACACA_site4117],9.94 ± 0.23
6,ATTCTTTACTCATAAAATTATATTATATAAACTTTT [XGTACX_negctrl_site554],8.45 ± 0.52
7,TACAGATAAAAGTACACACACACACCGATATATATA [CACACA_site4675],10.12 ± 0.099
8,TAAACAGACATATAAACACACATATAAACAGACATA [CACACA_site7214],9.31 ± 0.41
9,TAGGAAAAGAAAAGCACACACATAAATAGATATATA [CACACA_site6382],9.43 ± 0.54
10,AAAAAAAAAAAAAACACACACACACGCAAATACATA [CACACA_site6474],10.3 ± 0.27
11,CAACAACAAAAAAAAAAATAATAATAATAAAAAATA [TGCATGCA_negctrl_site271],8.71 ± 0.5
12,AAAAAAAAAAAAAAAAAAAAAAAAATATATATATAT [CACACA_negctrl_site436],9.25 ± 0.27
13,AGGAAAAAAGAAAAAACACACATAAATATATATATA [CACACA_site3085],9.11 ± 0.38
14,CAATATAAAAAACACACGCACACAAAAAAAAAAAAA [CACACA_site3521],9.46 ± 0.42
15,ATAATATGAAAACACACACACACACTAGAAAAAAAA [CACACA_site5153],10.2 ± 0.27
16,TATATATATAGACACACACACACATATATATATATA [CACACA_site9366],10.02 ± 0.042
17,TTTGCCATAAAACACACACACATGTAAACCCCCTTT [CACACA_site1646],9.76 ± 0.2
18,ACAATAAACATATATACACACACAAAAAAAAAAACA [CACACA_site8033],9.64 ± 0.33
19,GTAAGAAACAGACACACACACATATAAATATAAATA [CACACA_site6515],9.86 ± 0.49
20,AATGAAATAAATAAGGGTACACATAAATATATATAT [XGTACX_site7006],9.04 ± 0.43
21,ATTTGTTATATATTCTTTTATGTTAATAATTCGAAT [CACACA_negctrl_site378],8.7 ± 0.45
22,TAAACAAATAAATAAACACACAATATATGTATATAT [CACACA_site3803],9.05 ± 0.38
23,TAGTATAATATGAACACACACACACCGACAAAAAAA [CACACA_site5151],9.96 ± 0.2
24,TAGTATAATATGAACACACACACACCCACAAAAAAA [CACACA_site2009],10 ± 0.29
25,TAAAAAAATTCATGCACACGAAATAAAAAGCACCTT [CACACA_site4667],9.21 ± 0.3

row,Sequence,gcPBM binding intensity (ln)
1,ACTTGTAAGAAACACACACACACACCGATATATATA [CACACA_site4594],10.1 ± 0.31
2,TAAAACAAAATGGTAACACACACATATATATATATA [CACACA_site8590],9.87 ± 0.15
3,TACAGACATACATACACACATACATATATATATATA [CACACA_site1940],9.82 ± 0.34
4,AAAATTGGTGAAAATGAAAATATGATTATATGTATA [XGTACX_negctrl_site505],8.56 ± 0.53
5,AAAAATAAAAAAAACACACATACCTTATTTTTGTTC [CACACA_site2634],8.98 ± 0.42
6,TATATATACATATACACACACACACCGATATATATA [CACACA_site8706],9.9 ± 0.29
7,ATAATTTGGAAACACACACACACACCCACATATATA [CACACA_site2286],10.28 ± 0.064
8,AATAAAGCAATAAATACACACATATATATATATATA [CACACA_site2934],9.955 ± 0.0071
9,AACATATACACGAACACACACACATATAAATAAATA [CACACA_site6380],9.87 ± 0.23
10,TAATGGAATAAAAATTGTACATATTTTTTTTTTTTT [XGTACX_site7669],8.45 ± 0.36
11,ATTATAACACCTCCCCCCCTTTTTTTATGAAGACCA [CACACA_negctrl_site1043],10.1 ± 0.4
12,ATTTTTTTTTTTTTTTTTCATTTTTTTTTTTTTTTT [CACACA_negctrl_site1204],8.62 ± 0.54
13,AAAAAAAAAAAAAACACACACATACAGACAAAAATG [CACACA_site83],9.7 ± 0.45
14,TTAGAAACATTGAAAGCATGCAATATTACTTTATAC [TGCATGCA_site522],8.82 ± 0.28
15,AACACGCACAGACACACACACAAAAATGATTAAAAA [CACACA_site7195],9.71 ± 0.61
16,GGAACGTTCATATTTCCACACACAAAAAATAAATAT [CACACA_site9101],9.31 ± 0.57
17,TTTATTAAACTTGACACACACACACCCACATATATA [CACACA_site760],9.8 ± 0.28
18,AAAAAAAAAAAACACACACACACATTCAATATAAAA [CACACA_site40],9.76 ± 0.28
19,GGAGCACCCAGACACACACACACATATATATATATA [CACACA_site336],10.4 ± 0.19
20,AAACTTGTAAGAAACACACACACACCCATATATATA [CACACA_site797],9.96 ± 0.15
21,AAAAATATTTTGGTTTGTACATATATTTTTACAATA [XGTACX_site8691],8.61 ± 0.34
22,CATATATAAATATATACACACATACATACATACATA [CACACA_site5988],9.36 ± 0.4
